The results in this text go back to PubChem BioAssay.

SMILES strings stand for the structures. Several values for one entry are separate records, joined by “and”; a condition that tells them apart may be missing. Identical values can stand only once. For part of these data: Potency and affinity values are given separately. More than one record can exist for a structure, and the calls need not agree. Activity calls are given as the source filed them. Unless noted, no stated cut-off is given here; in the data, active means parasite load remaining mostly below about 12% (no sharp cut-off); inactive means mostly above about 10%.

A short description of assay [1]: blockers of polyQ-driven CASP3 activation – cell-based (AID 1583). The settings on record: polyglutamine-induced caspase-3 activation, cell assay; stronger effect = higher value;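 tested at 10 µM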.
The nature of assay [2]: yeast 75Q aggregation reduction – 75Q-TubU reporter (AID 1593). As to conditions: Yeast 75Q polyglutamine aggregation reporter.
Assay [3] is described as follows: restoration of touch response, mutant HTT neurons – whole organism, C. elegans mechanosensory neurons, N-terminal huntingtin (AID 1599). The settings on record: C. elegans polyQ-huntingtin mechanosensory neurons, stronger effect = higher value.
Assay [4] is described as follows: blockers of cytochrome c efflux from mitochondria – biochemical, purified mitochondria (AID 1603).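 Further: mouse liver mitochondria challenged with calcium chloride; signal normalized to the plate average as 100%.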 The settings on record: stronger effect = lower value.
Assay [5] can be described thus: polyglutamine aggregate formation blockers (AID 1604). The settings on record: polyglutamine-induced protein aggregation inhibition assay; stronger effect = higher value; tested at 2.5 µM.
Assay [6] in a line: glutamate transport activators, MN-1 cells, MN-1 cell line (AID 1612).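 Further: tested at 1 µM final; 0% = mean of DMSO vehicle wells on each plate; positive means more glutamate uptake than control and negative means less.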 As to conditions: MN-1 motor neuron cells, stronger effect = higher value.
The nature of assay [7]: 75Q-TubH aggregate inhibition, S. cerevisiae, yeast (AID 1616). The settings on record: S. cerevisiae 75Q-TubH polyglutamine aggregation suppression; stronger effect = higher value.
Assay [8] can be described thus: P. berghei load reduction in hepatocytes – cell-based, HepG2, luciferase luminescence, HepG2 viability, primary screen (AID 624349).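 Further: 100% = mean of DMSO negative control wells on the same plate.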 The settings on record: P. berghei liver stage in HepG2, luciferase luminescence, concentration not given here; parasite load remaining: stronger effect = lower value; viability: measured here: HepG2 viability without parasites.
Assay [9] can be described thus: EMT-state selective cytotoxicity in co-culture – imaging, PC-3E GFP, TEM4-18 mCherry, primary screen (AID 1345086;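 active means compounds killing one labelled cell type while sparing the other, by normalised counts and ratio limits, not self-fluorescent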;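 on all read-outs here: cells exposed to compound for 72 h before imaging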;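 on red/green cell ratio (normalised): normalised mesenchymal count divided by normalised epithelial count so high means epithelial killing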). The settings on record: PC-3E GFP / TEM4-18 mCherry co-culture, imaging cell counts, at 1 µM; for red/green cell ratio (normalised): actives lie on both sides, counts scaled to control wells, 1 = unselective.
Assay [10] in a line: viability loss with induced miR-34 in A549 – imaging, A549 dox-inducible miR-34, nuclei and caspase counts, primary screen (AID 1347080;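 active means compounds whose cell count with miR-34 switched on is under 0.7 times the count with it off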). The settings on record: A549 miR-34 inducible, Hoechst nuclei count, 48 h.
Assay [11] can be described thus: GFP-Q80 aggregate reduction, neuronal-like cells, cell-based, NGF-treated PC12, GFPQ80 (AID 1614).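 Further: lower means fewer inclusions and 0 means no inclusions at all.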 As to conditions: PC12 NGF-treated GFP-polyQ80 inclusion reduction.
Assay [12] is described as follows: galactose survival enhancers in mitochondrial complex I cybrids – cell-based, galactose medium, ATP luminescence, primary screen (AID 1645843;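 active means z-score of at least 1.8 in each of two replicates, scored against plate mean and spread of sample wells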;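 further: positive z means more ATP and so rescue of galactose-driven cybrid death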). The settings on record: complex I mutant cybrid cells, 72 h, stronger effect = higher value.
The mark [13] stands for this setting: measured here: epithelial PC-3E GFP cell survival.
[14] abbreviates: measured here: mesenchymal TEM4-18 mCherry cell survival.
The mark [15] stands for this setting: stronger effect = lower value, cell number ratio, induced over uninduced.
The mark [16] stands for this setting: measured here: relative caspase fold change +Dox/-Dox.
The mark [17] stands for this setting: measured here: total cells with miR-34 induction, stronger effect = lower value.
Setting [18] is: measured here: total cells without miR-34 induction.

Turning to `Nc1ccn(C2O[C@H](CO)[C@@H](O)[C@@H]2O)c(=O)n1` (stereo not given in full), in assay [1], the inhibition was 26%. For the same compound, the score in [2] came out at 1.28. In addition, the rescue above control in [3] was determined as 1.26. Also, in assay [4], the cytochrome c release ratio is 1.03. The inhibition of aggregation in assay [5] came out at 77.5%. Also, the glutamate uptake change in assay [6] was -13.5%. The compound further showed an aggregation suppression score in [7] of 1.27. Also, in assay [8], the parasite load remaining was 129% (inactive) and 95.7% (inactive). For the same compound, the viability in assay [8] is 74% and 95.8%. Besides, the red/green cell ratio (normalised) in assay [9] was 1.61 (inactive). For the same compound, the normalised cell number was determined as 0.27 in assay [9] (setting [13]) and 0.43 in [9] (setting [14]). Moreover, the results for the fold change in assay [10] (setting [15]) and in assay [10] (setting [16]) were 0.952 (inactive) and 1.13, respectively. Moreover, the cell count in assay [10] (setting [17]) worked out at 1930; in [10] (setting [18]) it was 2030.
As for `C#C[C@]1(O)CCC2C3CCC4=Cc5oncc5C[C@]4(C)C3CC[C@@]21C` (stereo not given in full), the inhibition in [1] is 10.9%. In addition, in assay [2], the score is 1.04. In [3], this compound returned a rescue above control of 5.61. Moreover, the cytochrome c release ratio in [4] was determined as 1.19. Also, the inhibition of aggregation in [5] was 69.1%. In addition, in [6], the glutamate uptake change is -6.15%. In assay [7], this compound showed an aggregation suppression score of 0.874. For the same compound, the parasite load remaining in assay [8] was 83.8% (inactive) and 19.9% (inactive). In assay [8], the viability was 69% and 89.7%. Besides, the red/green cell ratio (normalised) in assay [9] is 1.05 (inactive). The normalised cell number stood at 1.19 in assay [9] (setting [13]) and 1.26 in assay [9] (setting [14]). The fold change in assay [10] (setting [15]) is 0.952 (inactive); in assay [10] (setting [16]) it was 2.2. Moreover, the figures for the cell count in assay [10] (setting [17]) and in assay [10] (setting [18]) were 9590 and 10100, respectively.
With `C[C@]12CCC(=O)C=C1CCC1C2[C@@H](O)C[C@@]2(C)C1CC[C@]2(O)C(=O)COC(=O)CCC(=O)O` (stereo not given in full), the inhibition in [1] was 7.51%. Besides, the score in assay [2] was 1.55. In addition, in [3], the rescue above control was -3.62. In addition, the cytochrome c release ratio in [4] was determined as 1.58. For the same compound, the inhibition of aggregation in assay [5] came out at 37.2%. Also, the glutamate uptake change in [6] is -0.65%. This compound also came in with an inclusion score in assay [11] of 2. The compound further registered an aggregation suppression score in [7] of 1.36. The parasite load remaining in assay [8] is 137% (inactive) and 66.7% (inactive). Also, the viability in [8] was 78.6% and 93.3%. For the same compound, the red/green cell ratio (normalised) in assay [9] is 1.43 (inactive). Besides, the normalised cell number in [9] (setting [13]) was determined as 0.86; in assay [9] (setting [14]), 1.23. The fold change in assay [10] (setting [15]) was 0.766 (inactive); in [10] (setting [16]) it was 0.842. The values for the cell count in [10] (setting [17]) and in assay [10] (setting [18]) were 7240 and 9450, respectively.
As to `C[C@]12CCC(=O)C=C1CCC1C2C(=O)C[C@@]2(C)C1CC[C@]2(O)C(=O)CO` (stereo not given in full), the red/green cell ratio (normalised) in [9] was 0.7 (inactive). In addition, the values for the normalised cell number in assay [9] (setting [13]) and in [9] (setting [14]) were 1.3 and 0.91, respectively. The fold change in assay [10] (setting [15]) was 0.915 (inactive); in assay [10] (setting [16]) it was 1.12. In addition, the cell count is 9120 in assay [10] (setting [17]) and 9960 in assay [10] (setting [18]). Moreover, the z-score in [12] was 0.345 (inactive).
Regarding `C=C[C@H]1CN2CC[C@H]1C[C@@H]2[C@H](O)c1ccnc2ccc(OC)cc12`, the inhibition in assay [1] is -2.2%. In addition, in [2], the score was found to be 1.5. Further, the rescue above control in [3] is -7.29. For the same compound, in [4], the cytochrome c release ratio amounted to 0.97. Moreover, the inhibition of aggregation in assay [5] is 9.09%. For the same compound, the glutamate uptake change in assay [6] came to 13.1%. This compound also returned an aggregation suppression score in assay [7] of 1.58. Besides, the parasite load remaining in assay [8] was 68.2% (inactive) and 15.1% (active). Further, the viability in assay [8] was 72.3% and 81.3%. The red/green cell ratio (normalised) in assay [9] is 1.16 (inactive). In addition, the normalised cell number came out at 1.05 in [9] (setting [13]) and 1.21 in assay [9] (setting [14]). Moreover, the values for the fold change in assay [10] (setting [15]) and in assay [10] (setting [16]) were 0.948 (inactive) and 2.86, respectively. In addition, the cell count is 10900 in assay [10] (setting [17]) and 11500 in assay [10] (setting [18]).
For the compound `CC(=O)OCC(=O)[C@@]1(O)CCC2C3CCC4=CC(=O)C=CC4(C)C3[C@@H](O)C[C@@]21C` (stereo not given in full), the inhibition in assay [1] is 26%. The score in assay [2] was determined as 0.73. Also, in assay [3], the rescue above control is -9.27. For the same compound, the cytochrome c release ratio in assay [4] came out at 0.8. In [5], this compound returned an inhibition of aggregation of 51%. The glutamate uptake change in assay [6] was found to be 16.1%. The compound further gave an inclusion score in assay [11] of 2. This compound had an aggregation suppression score in assay [7] of 0.991. Also, the parasite load remaining in assay [8] is 118% (inactive) and 56% (inactive). The viability in [8] is 73.8% and 82.3%. For the same compound, in assay [9], the red/green cell ratio (normalised) is 1.41 (inactive). The results for the normalised cell number in [9] (setting [13]) and in assay [9] (setting [14]) were 1 and 1.41, respectively. Besides, the fold change in [10] (setting [15]) is 0.859 (inactive); in [10] (setting [16]), 2.47. The cell count amounted to 6780 in assay [10] (setting [17]) and 7890 in assay [10] (setting [18]).

For orientation: inhibition means the change of the read-out against control, counted positive when it falls. As a reminder, the viability is a per cent measure of how many cells are alive, often set against a control.
